Screens as filed in PubChem BioAssay.
NR0B1 inh – DAX1 (NR0B1) inhibitors, primary screen, cell-based, HEK293, Gal4-DAX1, luciferase luminescence | Nuclear receptor subfamily 0 group B member 1 (Homo sapiens), P51843 | HEK293 Gal4-DAX1 luciferase reporter | inhibition, % at 6.75 µM | 340,000 compounds, 0.99% hits | AID 504766, 2011;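 active = inhibition above the mean over all tested compounds plus 3 SD, cut at about 4.2% in these data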;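 note: 0% = DAX1-transfected cells with DMSO and 100% = empty-vector control cells with DMSO; inhibition shows as a rise in luminescence from relieved DAX1 repression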
Target sequence (P51843 207-470 limits assumed): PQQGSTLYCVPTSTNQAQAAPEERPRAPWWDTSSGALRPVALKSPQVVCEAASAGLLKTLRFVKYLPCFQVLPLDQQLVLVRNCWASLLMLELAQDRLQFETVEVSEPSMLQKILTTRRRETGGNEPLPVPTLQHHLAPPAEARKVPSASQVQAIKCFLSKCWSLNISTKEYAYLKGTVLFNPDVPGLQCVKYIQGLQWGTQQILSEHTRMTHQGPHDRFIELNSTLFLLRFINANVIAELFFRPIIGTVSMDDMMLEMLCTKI
FXN GAA850 act – FXN promoter activators, primary screen, cell-based, luciferase luminescence, HEK293 lucGAA850; HEK293 lucGAA850 FXN promoter luciferase reporter, 24 h; percent of 10 µM SAHA response; activation, % at 6 µM; 360,000 compounds, 0.56% hits; AID 540364, 2011;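 active = activation above the average of all compounds screened plus 3 SD, cutoff fixed separately per campaign, cut at about 7.5% in these data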;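 note: 0% = DMSO wells and 100% = 10 µM SAHA wells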
HSF1 inh – HSF1 inhibitors in luciferase reporter cells, primary screen, cell-based, NIH3T3, luminescence. NIH3T3-HGL HSE-luciferase, MG132-induced, luminescence 8 h; active compounds read low. activity change, negative = inhibition, % at 7.5 µM (by protocol). 300,000 compounds, 0.77% hits. AID 2098, 2009;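 active = more than half of replicate wells show activity change below -50%, luminescence cut by over half; inconclusive = some wells, but at most half, below -50%; inactive = no replicate well below -50%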;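 note: luciferase reports HSF-1 transcriptional activity via heat shock element; 0% = median of DMSO wells and -100% = zero luminescence signal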
HSF-1 act – HSF-1 activators, primary screen, NIH3T3-HGL cells, MG132 stress, luminescence, single point | NIH3T3-HGL HSF-1 luciferase reporter, 8 h; 100% = twice DMSO control signal | activation, % at 9 µM | 300,000 compounds, 1.7% hits;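 active = mean replicate activation of at least 50% with a set share of replicates each reaching 50%; inconclusive = only one of those two conditions met; inactive = mean below 50% and too few replicates reaching it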;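 note: 0% = median of the neutral control wells and 100% = twice that signal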
AHR act – AHR activators, primary screen, cell-based, luminescence, luciferase reporter, human; Aryl hydrocarbon receptor (Homo sapiens), P35869; AHR-responsive luciferase reporter cells; activation, % at 5 µM; 320,000 compounds, 2.5% hits; in the data active = activation above about 47%;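 note: 0% = vehicle wells and 100% = reference agonist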
Active calls of the source: *; u = inconclusive; x = no result given. This is a sample that favours compounds with a hit; in the whole collection about 5.4% have one here.

SMILES	NR0B1 inh	FXN GAA850 act	HSF1 inh	HSF-1 act	AHR act
O=C(N/N=C/c1ccccc1OCc1ccccc1)c1cccs1	0.0	5.5	19.4	29.9	33.5
Cc1ccc(CN2CC(=O)N3[C@H]4c5cc(C)ccc5OC[C@@H]4[C@H](c4ccccc4)[C@]3(C)C2=O)cc1	-0.1	1.4	x	x	0.4
COc1cc(OC)cc(-c2nc(-c3cccs3)no2)c1	0.3	2.7	10.6	29.9	37.7
C[C@@H](C(=O)Nc1nc2ccccc2s1)N1C(=O)C2CC=CCC2C1=O (some centres undefined)	-0.6	1.0	2.0	4.0	5.2
CC1(C(=O)NS(=O)(=O)C2CC2)CCCN(C(=O)c2ccc(F)c(Cl)c2)C1 (centres undefined)	x	0.2	x	x	x
O=C(Nc1ccc2c(c1)OCCO2)c1oc2ccccc2c1NC(=O)C1CC1	-1.1	4.5	-6.3	-13.2	16.0
O=C(N/C(=C\c1ccc(Br)cc1)c1nc2ccccc2[nH]1)c1ccco1	1.9	2.3	-0.1	6.1	75.0*
N#Cc1ccccc1OCC(=O)N1CCN(C(=O)c2ccco2)CC1	0.3	-0.3	2.9	-0.3	2.2
Cc1cc(C2(c3cc(C)c(NC(=O)CN4CCOCC4)c(C)c3)CCCCC2)cc(C)c1NC(=O)CN1CCOCC1	x	x	-56.6*	-65.6	-1.0
O=[N+]([O-])c1ccc(/C=N/N2CCCCC2)cc1	4.4*	5.0	22.6	48.6	-1.4
CSc1ccccc1C(=O)NCCOc1ccccc1C	-1.6	-0.5	3.7	28.0	6.6
NC(=NCc1ccccc1)NC(=O)c1nc(Cl)c(N)nc1N	0.3	1.0	4.6	4.3	69.2*
CN1CCN(NC(=O)/C=C/c2ccc(Br)cc2)CC1	0.2	5.2	40.2	82.0*	2.2
CCCn1c(C)cc(C(=O)COc2ccc(C)nc2[N+](=O)[O-])c1C	-1.4	-0.9	-17.1	-11.9	2.7
CCCC(C(=O)NC1CCCC1)N(CC1CCCO1)C(=O)CNS(=O)(=O)c1ccccc1 (centres undefined)	-0.9	0.1	4.1	10.3	1.2
Cc1sc2nc(C(C)C)nc(SCC(=O)NC3CC3)c2c1C	-0.8	-2.1	12.9	13.2	15.2
CC(=O)NC(=S)Nc1cccc2ccc(C)nc12	0.2	1.1	0.3	-2.3	13.2
O=C(N/N=C/c1c[nH]c2ccccc12)c1sc2ccccc2c1Cl	1.4	1.4	-14.7	-32.5	50.0*
CC(=O)[C@@]1(O)C(C)CC2C3C=C(C)C4=Cc5c(cnn5-c5ccccc5)C[C@]4(C)C3C(O)C[C@@]21C (some centres undefined)	-1.0	1.0	u	-57.5	14.0
NC(=O)c1c(NC(=O)c2ccccc2Cl)sc2c1CCC2	1.2	4.0	-2.7	6.3	35.5
Cc1cc(C(F)(F)F)c(C#N)c(SCC(=O)NC(C)(C)C)n1	0.6	3.4	0.4	20.2	1.1
CC(C)NC(=O)c1cc2nc(-c3ccco3)cc(C(F)(F)F)n2n1	-0.4	1.3	-0.5	-1.3	-3.4
N#C/C(=N\Nc1ccc(Br)cc1)C(=N)N1CCOCC1	2.9	2.6	16.5	34.0	55.9*
C=CCN(c1ccccc1OC)S(=O)(=O)c1cccc(C(=O)Nc2nnc(C3CC3)s2)c1	0.1	0.1	x	x	6.5
Cc1ccc(NC(=O)c2cccc(-n3cnnn3)c2)cc1Cl	-0.5	-0.7	x	x	56.2*
SMILES	NR0B1 inh	FXN GAA850 act	HSF1 inh	HSF-1 act	AHR act
COc1cc(C(=O)NCCc2ccc(S(N)(=O)=O)cc2)ccc1OCc1c(C)noc1C	-0.5	-0.7	x	x	-0.1
CCN(CC)S(=O)(=O)c1ccc(=O)[nH]c1	0.1	0.4	-10.9	-8.7	-0.3
Cc1cc(=O)[nH]c2c(C)c(N)ccc12	0.5	-1.0	-0.9	4.3	0.4
O=C(NCc1ccco1)C(=O)NCC(c1ccco1)N1CCOCC1 (centres undefined)	2.5	1.0	-68.9*	-76.9	-0.3
CN(C)CCNC(=O)/C(=C/c1ccc(-c2cccc(Cl)c2)o1)NC(=O)c1ccccc1	-0.2	1.8	24.3	65.9*	-1.1
Clc1cccc(CNc2ccn3nc(-c4ccccc4Cl)cc3n2)c1	x	1.2	x	x	x
Oc1cccc(C=NCc2ccccc2)c1O	-1.2	2.9	-8.1	-8.6	-1.6
COC(=O)C(NNc1ccccc1C)(NC(=O)c1ccc(F)cc1)C(F)(F)F (centres undefined)	0.1	5.9	36.4	80.5*	45.5
CCC(CC)C(=O)Nc1cc(C)c2c(=O)oc3ccccc3c2n1	0.3	0.3	-4.6	8.0	50.1*
Cc1ccc(S(=O)(=O)N(C)CC(=O)N2CCN(Cc3ccccc3)CC2)cc1	5.0*	1.7	-5.4	24.6	x
OCCN(CCO)Cc1ccc(Br)cc1	-0.8	-1.4	20.7	43.4	63.2*
CCNc1nc(NCC)n2c(SCC(=O)Nc3ccc(CC)cc3)nnc2n1	-1.2	1.2	-2.6	-6.2	49.8*
O=C1C(C2=NC(c3ccccn3)C3C(=O)N(c4ccccc4)C(=O)C23)=C(O)c2ccccc21 (centres undefined)	4.3*	1.6	-2.4	-8.9	3.4
O=c1nc2sc3ccccc3n2c(=O)n1-c1ccc(Cl)cc1	1.3	2.1	9.0	5.1	51.8*
COc1ccc(C)cc1S(=O)(=O)N(C)CC(=O)N1CCCCC1	-0.6	2.5	1.9	3.2	-0.7
COc1ccc(N2C(=O)C3CCCN3C2c2cccc(C)c2)cc1 (centres undefined)	3.4	-0.9	-6.4	-2.6	-0.7
Cc1ccc([N+](=O)[O-])cc1NC(=O)c1ccc(C(C)(C)C)cc1	-1.4	-1.9	1.8	-1.5	71.2*
COc1ccc(C2=NS(=O)(=O)N(C)C(C(=O)NCc3ccc(F)cc3)=C2)cc1OC	-1.1	-0.4	1.0	1.9	15.8
O=C(NCCc1nc2ccccc2[nH]1)/C(=C/c1ccc(F)cc1)NC(=O)c1ccco1	0.9	-1.9	21.8	63.9*	-0.4
COc1cc(OC)cc(C(=O)N2CCCC(Nc3ccc(F)cc3)C2)c1 (centres undefined)	0.3	0.0	-6.0	-0.7	10.9
CCc1ccc2c(CN3CCc4cc(OC)c(OC)cc4C3)cc(=O)oc2c1	2.7	0.4	2.3	37.7	74.3*
COc1ccc(CCNc2oc(Cc3cccc4ccccc34)nc2C#N)cc1OC	-2.2	1.8	21.7	28.7	4.7
O=C(Nc1ccc(N2CCN(C(=O)c3ccco3)CC2)c(Cl)c1)c1cc2ccccc2o1	-6.0	-14.7	-73.6*	-73.0	-4.1
O=C(Cn1nc2ccccc2n1)N/N=C/c1cc([N+](=O)[O-])ccc1O	0.6	-0.2	-53.3*	-62.5	2.0
c1ccc(Sc2ccncc2)cc1	5.7*	-0.3	x	x	x
CCCC1CCC(c2nc(-c3cccnc3)no2)CC1 (centres undefined)	4.7*	3.1	2.3	16.3	-1.0
Cc1ccc(OCC(O)Cn2nc(C)cc2C)cc1 (centres undefined)	1.2	2.4	4.0	12.1	0.5
